We go through 36 molecules from PubChem BioAssay AID602144 (Vanderbilt Specialized Chemistry Center, 2011).

The assay deals with Phospholipase D1 (Homo sapiens) (UniProt Q13393). Put plainly: cellular phospholipase D1 activity inhibition – Calu-1 cells, single concentration (AID 602144).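 Also: tested at 200 nM.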 The note with it: cellular PLD1 activity, stronger effect = lower value.

SMILES strings stand for the structures. A number with no mark means an inactive call. Activity calls are given as the source filed them. Rule as the data show it: active = remaining activity below about 50%; inactive = the rest.

Broadly, the remaining activity is the signal under treatment as a percentage of the control signal.

Sequence of Phospholipase D1 (Homo sapiens) (Q13393 whole entry, looked up): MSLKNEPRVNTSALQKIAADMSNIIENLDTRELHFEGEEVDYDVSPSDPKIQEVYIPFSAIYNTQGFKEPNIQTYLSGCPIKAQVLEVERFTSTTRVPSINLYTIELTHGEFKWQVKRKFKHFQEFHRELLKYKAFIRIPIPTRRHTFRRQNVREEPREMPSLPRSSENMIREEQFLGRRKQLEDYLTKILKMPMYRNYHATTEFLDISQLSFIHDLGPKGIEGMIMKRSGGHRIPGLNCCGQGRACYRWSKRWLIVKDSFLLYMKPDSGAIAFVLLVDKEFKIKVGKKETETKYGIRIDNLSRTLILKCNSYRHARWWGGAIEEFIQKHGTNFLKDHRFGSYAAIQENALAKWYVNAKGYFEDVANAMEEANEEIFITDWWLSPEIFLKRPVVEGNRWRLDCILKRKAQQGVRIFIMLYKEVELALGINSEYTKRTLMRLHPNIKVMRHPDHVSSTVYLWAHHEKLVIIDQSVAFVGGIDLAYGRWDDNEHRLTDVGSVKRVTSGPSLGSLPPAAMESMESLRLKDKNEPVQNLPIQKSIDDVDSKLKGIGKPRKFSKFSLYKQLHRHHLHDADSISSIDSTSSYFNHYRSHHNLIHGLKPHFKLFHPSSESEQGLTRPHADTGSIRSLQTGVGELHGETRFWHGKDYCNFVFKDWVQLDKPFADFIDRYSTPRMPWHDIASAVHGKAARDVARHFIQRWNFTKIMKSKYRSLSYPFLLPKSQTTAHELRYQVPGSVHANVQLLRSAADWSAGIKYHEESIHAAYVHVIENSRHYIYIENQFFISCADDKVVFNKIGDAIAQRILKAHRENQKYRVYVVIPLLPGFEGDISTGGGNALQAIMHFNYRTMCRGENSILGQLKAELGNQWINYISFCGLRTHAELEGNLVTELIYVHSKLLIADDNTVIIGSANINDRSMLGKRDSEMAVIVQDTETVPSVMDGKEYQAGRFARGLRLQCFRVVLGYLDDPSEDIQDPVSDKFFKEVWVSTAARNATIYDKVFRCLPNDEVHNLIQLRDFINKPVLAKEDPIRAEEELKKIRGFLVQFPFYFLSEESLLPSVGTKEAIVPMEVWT
Sequence of Phospholipase D1 (Homo sapiens) (Q13393 whole entry, looked up): as above

Regarding `Cc1cc(C)c(S(=O)(=O)NCCN2CCC(n3c(=O)[nH]c4ccccc43)CC2)c(C)c1`, the remaining activity was 133%.
The value for `O=C(NCCN1CCC(n2c(=O)[nH]c3ccccc32)CC1)c1cccc2cccnc12` was 30.7% (active); that for `O=C(N[C@@H](Cc1ccccc1)CN1CCC(n2c(=O)[nH]c3ccccc32)CC1)c1cnc2ccccc2c1` was 116%; that for `O=C(NCCN1CCC2(CCc3ccccc32)CC1)c1cnc2ccccc2c1` was 113%.
As to `O=C(c1ccc2ccccc2c1)N1CCC(n2c(=O)[nH]c3cc(Cl)ccc32)CC1`, the remaining activity is 77.3%.
The value for `O=C(NCCN1CCC(n2c(=O)[nH]c3ccccc32)CC1)c1cc([N+](=O)[O-])cc([N+](=O)[O-])c1` was 50% (active).
In the case of `Cc1ccccc1NC(=S)NCCN1CCC(n2c(=O)[nH]c3ccccc32)CC1`, the remaining activity was 173%.
The value for `O=C(NCCN1CCC2(CC1)CNc1ccccc12)c1cnc2ccccc2c1` was 126%.
As for `O=C(NCCN1CCC(n2c(=O)[nH]c3ccccc32)CC1)Nc1cccc(F)c1`, the remaining activity is 20.1% (active).
The value for `C[C@@H](CN1CCC(n2nnc3cc(C(F)(F)F)ccc32)CC1)NC(=O)c1cnc2ccccc2c1` was 101%; that for `C[C@@H](CN1CCC(c2nc3ccccc3[nH]2)CC1)NC(=O)c1ccc2ccccc2c1` was 58.7%.
The value for `C[C@H](CN1CCC2(CC1)CNCc1ccccc12)NC(=O)c1cnc2ccccc2c1` was 69%; that for `Cn1c(=O)n(C2CCN(CCNC(=O)c3ccc4ccccc4c3)CC2)c2ccccc21` was 71.6%; that for `C[C@@H](CN1CCC2(CC1)CCN(C)C2=O)NC(=O)c1ccc2ccccc2c1` was 122%.
The value for `C[C@H](CN1CCC(n2nnc3ccccc32)CC1)NC(=O)c1ccc2ccccc2c1` was 27.1% (active); that for `O=C(NCCN1CCC(n2c(=O)[nH]c3ccccc32)CC1)C1(c2ccccc2)CCC1` was 127%.
In the case of `O=C(NCCN1CCN(c2ccccn2)CC1)c1ccc(F)cc1`, the remaining activity was 126%.
Take `C[C@@H](CN1CCC(n2c(=O)[nH]c3cc(-c4ccc(C(F)(F)F)cc4)ccc32)CC1)NC(=O)[C@H]1C[C@@H]1c1ccccc1`: the remaining activity was 63.9%.
Take `O=C(NCCN1CCC(n2c(=O)[nH]c3ccccc32)CC1)c1ccccc1-c1ccccc1`: the remaining activity was 92.1%.
The value for `COc1ccc2c(c1)c(CC(=O)NCCN1CCC(n3c(=O)[nH]c4ccccc43)CC1)c(C)n2C(=O)c1ccc(Cl)cc1` was 98.1%.
For `O=C(NCCN1CCC(n2nnc3ccccc32)CC1)c1cnc2ccccc2c1`, the remaining activity is 79.2%.
As for `O=C(NCCN1CC=C(n2c(=O)[nH]c3ccccc32)CC1)C1CC1c1ccccc1` (stereo unspecified), the remaining activity is 0% (active).
The value for `C[C@@H](CN1CCC(c2nc3ccc(F)cc3[nH]2)CC1)NC(=O)[C@H]1CC1c1ccccc1` (stereo partly specified) was 88%; that for `O=C(NCCN1CCN(c2ncccn2)CC1)c1ccc(F)cc1` was 76.5%; that for `O=C(NCCN1CCC(n2c(=O)[nH]c3ccccc32)CC1)Nc1ccccc1C(F)(F)F` was 131%.
Consider `O=C(NCCN1CCC(n2c(=O)[nH]c3ccccc32)CC1)c1ccc2c(c1)CCCC2`, for which the remaining activity was 83.6%.
As to `Nc1cccc(Cl)c1C(=O)NCCN1CCC(n2c(=O)[nH]c3ccccc32)CC1`, the remaining activity is 89.2%.
The value for `C[C@@H](CN1CCC2(CC1)CN(S(C)(=O)=O)c1ccccc12)NC(=O)c1ccc2ccccc2c1` was 119%; that for `CC(C(=O)NCCN1CCN(c2ccncc2)CC1)(c1ccccc1)c1ccccc1` was 204%.
The value for `NCCN1CCC(n2c(=O)[nH]c3cc(Cl)ccc32)CC1` (tested in a mixture with another compound) was 62.4%; that for `C[C@H](CN1CCC2(CC1)CNc1ccccc12)NC(=O)c1cnc2ccccc2c1` was 55%; that for `O=C(NCCN1CCC2(C=Cc3ccccc32)CC1)[C@H]1C[C@@H]1c1ccccc1` was 107%.
The value for `O=C(NCCN1CCC(n2c(=O)[nH]c3ccccc32)CC1)c1ncccn1` was 120%.
`Cc1ccc(C(=O)NCCN2CCN(c3ccccn3)CC2)cc1`: the remaining activity was 111%.
With `O=C(NCCN1CCC(n2c(=O)[nH]c3cc(I)ccc32)CC1)C1CC1c1ccccc1` (stereo unspecified), the remaining activity is 16.1% (active).
The value for `CC(C)[C@@H](CN1CCC(n2c(=O)[nH]c3ccccc32)CC1)NC(=O)c1cc2cc(F)ccc2[nH]1` was 69.6%.
